PP1 counter: PP1-alpha phosphatase inhibitors, primary screen, counter-screen for PP5 inhibitor project, biochemical, fluorescence, OMFP substrate, single point; AID 2235, 2010; inhibition, % at 6.7 µM; purified PP1alpha; hit rate 0.9% among 320,000; Serine/threonine-protein phosphatase PP1-alpha catalytic subunit (Homo sapiens), P62136;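 active means inhibition above the mean inhibition of all tested compounds plus 3 SD, computed separately for each screening campaign, cut at about 15% in these data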
Target sequence (P62136 whole entry, looked up): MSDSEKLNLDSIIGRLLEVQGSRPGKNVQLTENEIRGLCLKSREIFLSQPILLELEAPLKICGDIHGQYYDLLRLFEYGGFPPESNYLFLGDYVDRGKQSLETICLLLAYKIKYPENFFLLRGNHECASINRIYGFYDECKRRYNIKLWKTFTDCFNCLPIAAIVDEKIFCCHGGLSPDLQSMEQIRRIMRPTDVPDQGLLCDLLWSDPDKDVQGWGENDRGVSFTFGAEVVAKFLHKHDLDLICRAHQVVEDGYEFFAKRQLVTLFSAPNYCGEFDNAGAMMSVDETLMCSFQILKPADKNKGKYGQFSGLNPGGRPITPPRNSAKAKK
Rpn11 inh: Rpn11 (PSMD14) deubiquitinase inhibitors, primary screen, biochemical, fluorescence polarization, uHTS. inhibition, % at 20 µM. AID 588493, 2011. human 26S proteasome, Ub4-pepOG fluorescence polarization; 20S core pre-blocked with epoxomicin. 26S proteasome non-ATPase regulatory subunit 14 (Homo sapiens), O00487. hit rate 0.59% among 360,000;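 active means inhibition at 20 µM, scaled to each plate's controls, above about 33%, limit read from the data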
Target sequence (O00487 whole entry, looked up): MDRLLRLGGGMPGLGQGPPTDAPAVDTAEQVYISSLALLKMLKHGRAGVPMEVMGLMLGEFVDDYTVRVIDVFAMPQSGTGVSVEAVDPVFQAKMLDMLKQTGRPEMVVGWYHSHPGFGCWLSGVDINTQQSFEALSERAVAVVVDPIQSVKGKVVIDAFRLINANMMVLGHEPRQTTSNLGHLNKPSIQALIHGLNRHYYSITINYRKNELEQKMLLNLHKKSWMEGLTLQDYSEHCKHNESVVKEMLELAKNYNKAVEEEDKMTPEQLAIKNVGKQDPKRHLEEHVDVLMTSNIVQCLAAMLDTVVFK
PP5 primary: PP5 phosphatase inhibitors, primary screen, biochemical, fluorescence; purified PP5c, OMFP substrate fluorescence; inhibition, % at 6.7 µM; hit rate 0.18% among 320,000; Serine/threonine-protein phosphatase 5 (Homo sapiens), P53041;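 active means inhibition above the campaign's mean inhibition across all tested compounds plus 3 SD, cut at about 9.5% in these data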;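 further: 0% = DMSO only and 100% = 100 µM cantharidin control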
PREPL inh: PREPL enzyme inhibitors, primary screen, biochemical, fluorescence polarization; Prolyl endopeptidase-like (Homo sapiens), Q4J6C6; recombinant PREPL, fluorescence polarization activity-based probe; inhibition, % at 5.96 µM; hit rate 0.68% among 320,000; AID 2751, 2010; in the data active means inhibition above about 43%;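 further: 0% = enzyme with DMSO and 100% = wells lacking enzyme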
NadD block: inhibitors of S. aureus NadD, primary screen, biochemical, colorimetric, uHTS. inhibition, % at 20 µM. Nicotinate-nucleotide adenylyltransferase NadD (Staphylococcus aureus N315). AID 602399, 2012. hit rate 0.78% among 360,000. purified NadD enzyme, colorimetric absorbance read-out; in the data active means inhibition above about 26%
NadD inh conf: inhibitors of S. aureus NadD, confirmation, biochemical, colorimetric, single concentration | shares compounds with NadD block | purified S. aureus NadD, colorimetric enzyme assay | inhibition, % at 20 µM | hit rate 13% among 2,000; in the data active means inhibition mostly above about 42%, no sharp cut-off; inactive means mostly below about 42%
Active calls of the source: *; · = no result shown. Most compounds without a hit are left out; they make up all but 2.4% or so of the library.

SMILES | PP1 counter | Rpn11 inh | PP5 primary | PREPL inh | NadD block | NadD inh conf
COC(=O)[C@H](CC(C)C)N1Cc2cc(OC)cc(OC)c2-c2ccccc2S1(=O)=O | · | 4 | · | · | 37* | 48*
CC(C)C(=O)NC(c1ccco1)c1ccc2cccnc2c1O (stereo not drawn) | 1 | 8 | 0 | -1 | -2 | ·
N#Cc1c(-c2ccc(F)cc2)ccnc1N1CCOCC1 | 1 | -3 | -3 | 2 | -3 | ·
CCCn1c(C(C)Nc2nc(-c3ccc(Cl)c([N+](=O)[O-])c3)cs2)nc2cc(Cl)c(N3CCCCC3)cc21 (stereo not drawn) | -1 | 6 | 1 | 4 | 33* | 5
CCC1CCCCN1CCCNC(=O)c1cc2c(=O)oc3ccc(C)cc3c2s1 (stereo not drawn) | -5 | 6 | -5 | 13 | 6 | ·
O=C(/C=C/c1ccco1)Nc1ccc(N2CCCC2)cc1 | 2 | -2 | -2 | 8 | 36* | 5
CC(C)C[C@@H](CN1CCCC1CN1C(=S)NC[C@@H]1Cc1ccc(O)cc1)N1C[C@H](Cc2ccc(O)cc2)N(CCc2ccccc2)C1=S (stereo partly drawn) | · | -6 | · | · | 42* | 38
O=C(c1cccc(S(=O)(=O)N2CCN(c3ccc(F)cc3)CC2)c1)N1CCCCCCC1 | 3 | 7 | 3 | -78 | -3 | ·
S=c1[nH]nc(-c2ccncc2)n1/N=C/c1cn(-c2ccccc2)nc1-c1ccc(Cl)cc1 | -1 | -3 | 1 | 10 | 45* | 5
O=C(N1CCOCC1)C12OC3CC(CC(C3)O1)O2 | · | 11 | · | · | 1 | ·
O=C(O)CSc1c(-c2ccccc2)c2cc(Cl)ccc2[nH]c1=O | 1 | -9 | 0 | 5 | -3 | ·
CCS(=O)(=O)C1=NN2C(=N)/C(=C\c3ccc(OC(=O)c4ccco4)c(Br)c3)C(=O)N=C2S1 | 7 | · | -3 | 37 | · | ·
CCOC(=O)c1sc(CS(=O)(=O)c2ccc(Cl)cc2)nc1C | 0 | 11 | 0 | -6 | -6 | ·
O=C(/C=C/c1ccco1)N1CCC(Cc2ccccc2)CC1 | 0 | 23 | 0 | 2 | 34* | 21
O=C1NC[C@H](Cc2ccccc2)N(CC2CCN(CCCCc3ccccc3)CC2)C1=O | · | 0 | · | · | 4 | ·
O=C(/C=C/[C@H]1O[C@@H](n2ccc(=O)[nH]c2=O)[C@H](O)[C@@H]1O)N[C@@H](Cc1ccccc1)C(=O)O | · | -2 | · | · | 2 | ·
CCOC(=O)[C@@H]1[C@H]2COc3ccccc3[C@@H]2N2C(=O)N(c3cccc(C)c3)C(=O)[C@]12C | 2 | 4 | 2 | -33 | -5 | ·
O=C1C2C(c3cccc(/C=C/c4ccccc4)c3)CC=CC2C(c2ccc3ccccc3c2)N1Cc1ccccc1 (stereo not drawn) | 6 | 6 | 0 | 0 | 32* | 8
Cc1nn(-c2ccc(F)cc2)c(Cl)c1/C=N/NC(=O)c1cccc(S(=O)(=O)N2CCCC2)c1 | 2 | 14 | 3 | 0 | 12 | ·
c1ccc(CCNc2nc(-c3ccncc3)cs2)cc1 | 1 | 6 | 4 | 15 | -3 | ·
O=C1NC[C@@H](CCCCN2C[C@H](Cc3ccc(O)cc3)N(CCC3CCCCC3)C(=O)C2=O)N(CC2CCCCC2)C1=O | · | · | · | · | 44* | 47*
COc1ccc(-c2cc(C(=O)Nc3ccc(S(=O)(=O)Nc4onc(C)c4C)cc3)c3ccccc3n2)cc1 | 11 | 10 | 3 | -6 | 29* | 66*
O=C(N/N=C/c1cccnc1)/C(=C\c1cccs1)NC(=O)c1ccccc1 | -5 | -1 | -9 | 16 | -3 | ·
Nc1ccc(-c2nc3ccc(N)cc3[nH]2)cc1 | -2 | 2 | -1 | 21 | 66* | 23
O=C(CSc1ccc(Cl)cc1)N1CCN(c2ccc([N+](=O)[O-])cc2Cl)CC1 | 3 | 9 | 2 | -22 | -3 | ·
SMILES | PP1 counter | Rpn11 inh | PP5 primary | PREPL inh | NadD block | NadD inh conf
COc1cc(-c2n[nH]c(=S)n2/N=C/c2cccn2C)cc(OC)c1OC | 2 | 4 | 3 | 3 | 1 | ·
Cn1c(SCC(=O)Nc2ccc(Cl)cc2)nnc1C1CC1 | 2 | 1 | 1 | -13 | -1 | ·
CC(C)c1cccc(-c2ccc3c(c2)S(=O)(=O)c2cccc(C(=O)NCc4ccco4)c2C3=O)c1 | · | 7 | · | 2 | 34* | 42
COc1cc2c(cc1NC(=O)Nc1cccc(C)c1)oc1ccccc12 | 0 | 3 | 6 | 6 | -7 | ·
Cc1ccc(S(=O)(=O)Nc2cccc(-c3ccc(N4CCCCCC4)nn3)c2)c(C)c1 | 11 | 14 | 2 | -4 | 42* | 15
CCC(Sc1ncccc1Nc1ccccn1)C(=O)O (stereo not drawn) | -2 | 0 | 1 | 4 | -1 | ·
Cc1[nH]c2ccccc2c1/C=N/NS(=O)(=O)c1ccccc1 | -4 | 6 | 0 | 22 | 7 | ·
O=C1Nc2ccccc2N(C(=O)c2ccc(-c3ccccc3)cc2)C1c1nc2ccccc2[nH]1 (stereo not drawn) | · | · | · | · | 31* | 20
Cc1csc(NC(=O)c2cc(-c3ccco3)nc3ccccc23)n1 | 10 | -25 | 3 | 12 | 75* | 53*
COc1cc(C#Cc2c(-c3cncn3C)n(C)c3ccc(-c4ccc(OC)nc4)cc23)cc(OC)c1 | 4 | 2 | 2 | 25 | 36* | 14
Cn1c2ccccc2c2cc(/C=N/NC(=O)c3cc(O)ccc3O)ccc21 | 14 | 16 | 1 | 31 | 49* | 52*
C(=N\Nc1nc2ccccc2s1)/c1ccccn1 | -3 | · | -1 | 23 | · | ·
CC(C)C[C@H]1CN([C@@H](Cc2ccccc2)CN2CCC[C@H]2CN2C(=O)C(=O)NC[C@@H]2Cc2ccc(O)cc2)C(=O)C(=O)N1CC1CCCCC1 | · | · | · | · | 31* | 40
c1ccc2cc(-c3cc4ccccn4c3)ccc2c1 | 7 | 16 | 1 | 29 | 35* | 16
COc1ccc(C2CC(c3ccc(Cl)cc3)Nc3nc(NC(=O)c4ccco4)nn32)cc1 (stereo not drawn) | · | 8 | · | · | 28 | ·
Cc1cc(=O)c2c(=O)[nH][nH]c2[nH]1 | · | 3 | · | · | 3 | ·

Source: PubChem
